Reference: PubChem BioAssay AID623870 (Broad Institute, 2012)
Screen size: about 390,000 compounds; about 2,600 (0.67%) were called active.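 How the source made its calls: active means mean inhibition of replicates at least 50% and at least half of replicates each reaching 50%; inconclusive means half or more replicates reach 50% but mean below 50%; inactive means the rest.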 The list comes from a sample in which actives are over-represented; it also holds similar structures and randomly drawn compounds.

Molecular target: Transforming acidic coiled-coil-containing protein 3 (Homo sapiens) (UniProt Q9Y6A5)
Assay: inhibitors of ARNT PAS-B binding to TACC3 – biochemical, AlphaScreen, single concentration, primary screen (AID 623870);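 further: 0% = complete ARNT plus TACC3 wells and 100% = ARNT alone without TACC3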
Conditions: AlphaScreen His-ARNT PAS-B/GST-TACC3 binding, luminescence; at 9.99 µM; hits give high values; TACC3 fragment carries E629A point mutation

inhibition, inactive:
CO[C@H](CN(C)C(=O)c1cnccn1)[C@@H](C)CN([C@@H](C)CO)S(=O)(=O)c1ccc(C)cc1 3.1%
C[C@H]1CN([C@@H](C)CO)C(=O)c2cc(/C=C/c3ccccc3)cnc2O[C@H]1CN(C)Cc1cccc(C(=O)O)c1 -2.95%
CC(C)CC#Cc1cnc2c(c1)C(=O)N([C@@H](C)CO)C[C@H](C)[C@@H](CN(C)C(=O)c1ccc(F)cc1)O2 7.13%
C[C@@H]1CCCCO[C@H](CN(C)C(=O)Nc2cccc3ccccc23)[C@H](C)CN([C@@H](C)CO)C(=O)c2cc(NC(=O)CCCN(C)C)ccc2O1 14.2%
Cc1ccc(S(=O)(=O)Nc2ccc3c(c2)C(=O)N([C@H](C)CO)C[C@H](C)[C@H](CN(C)S(C)(=O)=O)O3)cc1 -7.55%
O=C(C[C@H]1CC[C@H]2[C@@H](COC[C@@H](O)CN2Cc2ccccc2F)O1)NCc1ccccc1F -10%
C[C@H](CO)N1C[C@H](C)[C@H](CN(C)C(=O)Cc2ccccn2)Oc2ncc(-c3cncnc3)cc2C1=O -0.547%
CC(C)OC(=O)N(C)C[C@@H]1OCc2ccccc2-c2c(n(C)c3ccccc23)C(=O)N([C@H](C)CO)C[C@H]1C 5.73%
Cc1cccc(-n2cnc(C(=O)Nc3cccnc3)c2)n1 -3.7%
CO[C@H]1CN(C)C(=O)c2cc(NC(=O)Nc3cccc(F)c3)ccc2OC[C@H](C)N(C(C)=O)C[C@H]1C 28%
C[C@@H]1CN([C@H](C)CO)C(=O)Cc2cc(NC(=O)CCC(F)(F)F)ccc2O[C@@H]1CN(C)CC1CCCCC1 2.83%
COc1ccccc1C(=O)Oc1ccc(N2C(=O)CCC2=O)cc1 -4.25%
Cc1noc(C)c1S(=O)(=O)N(C)C[C@@H]1OCCCC[C@H](C)Oc2ccc(NC(=O)Nc3ccc4c(c3)OCO4)cc2C(=O)N([C@H](C)CO)C[C@H]1C -0.948%
COc1ccccc1-c1ccc([C@@H]2[C@@H](CO)N3CCCCN(C(=O)c4ccncc4)C[C@@H]23)cc1 -0.716%
COc1ccc(-c2ccc([C@@H]3[C@@H](C#N)N(C(=O)C4CCC4)[C@@H]3CO)cc2)cc1 -0.479%
NS(=O)(=O)c1ccc(CNC(=O)c2cnccn2)cc1 6.45%
Cc1ccccc1CSc1nnc(-c2cccnc2)n1N -2.01%
CCC(=O)N(C)C[C@H]1Oc2cc(-c3ccccc3F)ccc2S(=O)(=O)N([C@H](C)CO)C[C@@H]1C -1.89%
C[C@H](CO)N1C[C@H](C)[C@@H](CN(C)C(=O)C2CCC2)Oc2cc(C3=CCCCC3)ccc2S1(=O)=O 7.82%
C[C@H]1CN([C@@H](C)CO)C(=O)c2cc(N(C)C)ccc2O[C@@H]1CN(C)C(=O)Nc1ccc2c(c1)OCO2 12.1%
CCOC(=O)c1ccc(NC(=O)C2CC(=O)Nc3nc4ccccc4n32)cc1 (stereo not given) 1.15%
CO[C@H]1CN(C)C(=O)c2ccc(NC(=O)C3CC3)cc2OC[C@H](C)N(CCc2ccccc2)C[C@H]1C -7.12%
O=C(c1ccccc1)c1cccn1CC(=O)N1CCN(c2ccc(F)cc2)CC1 1.56%
CCC(=O)Nc1ccc2c(c1)OC[C@H](C)N(C(=O)c1ccncc1)C[C@H](C)[C@H](OC)CN(C)C2=O 6.95%
CN1CCN(C(=O)c2cc3c(c(-c4cccc(-c5ccc(C(=O)N(C)C)cc5)c4)n2)[C@@H](CCO)N([S@](=O)C(C)(C)C)C3)CC1 -5.08%
CC(C)NC(=O)Nc1ccc2c(c1)C(=O)N([C@H](C)CO)C[C@H](C)[C@@H](CN(C)S(=O)(=O)c1ccc(F)cc1)OCCCC[C@H](C)O2 -7.08%
COc1ccc(S(=O)(=O)N[C@@H]2CC[C@@H](CC(=O)NCCc3ccccc3)O[C@@H]2CO)cc1 -3.62%
O=C(CCNc1n[nH]c(=O)[nH]c1=O)N/N=C\c1ccc(Br)cc1 1.48%
C[C@H](CO)N1C[C@H](C)[C@H](CN(C)C(=O)NC2CCCCC2)Oc2c(NC(=O)C3CC3)cccc2C1=O -12.2%
COc1ccc(-n2c(O)c(C=NCC(c3ccco3)N3CCCC3)c3ccccc3c2=O)cc1OC (stereo not given) 5.52%
Cc1ccc(S(=O)(=O)N2CCCC2CO)cc1 (stereo not given) -6.07%
COc1ccc(S(=O)(=O)Nc2ccc3c(c2)CC(=O)N([C@H](C)CO)C[C@H](C)[C@H](CN(C)CC2CC2)O3)cc1 -8.43%
CO[C@@H]1CN(C)C(=O)c2cc(NC(=O)C3CCOCC3)ccc2OC[C@H](C)N(Cc2cccnc2)C[C@@H]1C -4.7%
CNC[C@@H]1Oc2ccc(NC(=O)CCC(F)(F)F)cc2C(=O)N([C@@H](C)CO)C[C@@H]1C -4.46%
CCOC(=O)C1CCN(S(=O)(=O)c2c(C)noc2C)CC1 -6.32%
CC(=O)N1[C@@H](CO)[C@H](c2ccccc2)[C@@H]1CN(C)C(=O)CN1CCOCC1 -11.7%
C[C@H]1CN([C@@H](C)CO)C(=O)Cc2cc(NC(=O)Nc3ccc(F)cc3)ccc2O[C@H]1CN(C)S(=O)(=O)c1ccc(F)cc1 -0.385%
Nc1nonc1-n1nnc(C(=O)N/N=C/c2cc(Br)ccc2O)c1CSC1=NCCS1 17.4%
C/C(=N/NC(=O)CSc1ccccn1)c1ccc([N+](=O)[O-])cc1 -1.61%
O=C1O[C@@H](c2ccccc2)[C@@H](c2ccccc2)N2[C@@H](c3ccccc3OCCO)[C@]3(C(=O)Nc4ccccc43)[C@@H](C(=O)N3CCCCCCC3)[C@H]12 29.4%
Cc1ccc(S(=O)(=O)NCC[C@H]2CC[C@@H](NS(=O)(=O)c3ccccc3Cl)[C@H](CO)O2)cc1 2.36%
CO[C@@H]1CN(C)C(=O)c2cc(NC(=O)C3CC3)ccc2OC[C@@H](C)N(Cc2nccs2)C[C@@H]1C -5.42%
CCC(=O)Nc1ccc2c(c1)C(=O)N(C)[C@@H]1CC[C@@H](CC(=O)NCCN3CCCCC3)O[C@@H]1CO2 -4.58%
CN1C[C@H]2[C@@H](c3ccccc31)[C@@H](CO)N2C(=O)Nc1ccccc1 -0.471%
O=C(CSc1ccc(-c2ccc(-n3cccn3)cc2)nn1)Nc1ccc([N+](=O)[O-])cc1 -19.4%
COc1ccccc1-c1cnc2c(c1)C(=O)N([C@H](C)CO)C[C@@H](C)[C@@H](CN(C)Cc1ccncc1)O2 -5.7%
CNC[C@@H]1Oc2ccc(NC(=O)C3CCCCC3)cc2CC(=O)N([C@@H](C)CO)C[C@H]1C -6.19%
CO[C@@H]1CN(C)C(=O)c2ccc(NC(=O)Nc3c(C)noc3C)cc2OC[C@@H](C)N(C(=O)Nc2cccc(Cl)c2)C[C@H]1C 4.61%
COc1ccc(-c2ccc3c(c2)[C@H]2[C@H](CCN2S(=O)(=O)c2ccccc2F)[C@H](CO)N3)cc1 -0.779%
CN(C)Cc1cn(CC[C@H]2CC[C@H](NS(=O)(=O)c3ccccc3)[C@@H](CO)O2)nn1 -3.47%
C[C@H]1CN([C@@H](C)CO)C(=O)Cc2cc(NC(=O)CCC(F)(F)F)ccc2O[C@H]1CN(C)C(=O)NC1CCCCC1 -6.06%
COc1ccccc1S(=O)(=O)N1CC[C@H]2[C@@H](CO)N(C)c3ccc(C#Cc4ccccc4)cc3[C@H]21 9.34%
COc1ccccc1C1C(C#N)=C(N)Oc2c1c(-c1ccccc1)nn2-c1ccccc1 (stereo not given) 2.34%
O=C(C[C@@H]1C[C@@H]2c3cc(NC(=O)c4ccc5c(c4)OCO5)ccc3O[C@@H]2[C@@H](CO)O1)NCC1CC1 -5.9%
CO[C@H]1CN(C)C(=O)c2ccc(NC(=O)c3ccc4c(c3)OCO4)cc2OC[C@@H](C)NC[C@@H]1C -11.2%
Cc1nc2ccccc2c(=O)n1-c1ccc(NS(=O)(=O)c2ccc(F)cc2F)cc1 -1.59%
CCC(=O)N[C@H]1CC[C@H](CCn2cc(-c3cccc(OC)c3)nn2)O[C@H]1CO -6.96%

inhibition, active:
CC(C)(C)Nc1nc(-c2ccccn2)nc2ccccc12 93%
O=S(=O)(c1ccccc1)N1C[C@@H]2[C@H](c3ccccc31)[C@H](CO)N2Cc1ccccn1 32.5%
Cc1ccccc1Nc1nc(N)nc(CN2CCN(c3ccccn3)CC2)n1 86%
CN(C(=O)c1ccccc1)c1nccnc1C#N 48.5%
O=C(Nc1nnc(-c2ccco2)o1)c1ccc(S(=O)(=O)N2CCOCC2)cc1 79.1%
COc1cc(C2C(C#N)=C(N)Oc3n[nH]c(-c4ccccn4)c32)cc(OC)c1OC (stereo not given) 71.4%
Fc1ccc(-c2ccc(CNCc3ccccn3)o2)cc1Cl 59.1%
COC(=O)C1=C(C)NC2=C(C(=O)c3ccccc32)C1c1ccc(-c2ccc(C(=O)O)cc2)o1 (stereo not given) 65.4%
CC(=O)/C(=N\Nc1ccc(Cl)cc1Cl)Sc1cccc2cccnc12 61.1%
C/C(=N\NC(=O)Cc1ccc(Cl)cc1)c1ccccn1 28.6%
COc1ccccc1-c1nnc(NC(=O)c2cccc(N3C(=O)CCC3=O)c2)o1 60.7%
Cc1ccccc1CSc1nnc(-c2ccccn2)n1N 54.4%
O=C(COC(=O)c1ccc([N+](=O)[O-])o1)NC12CC3CC(CC(C3)C1)C2 31.3%
